Sampled rows, rich in hits. Any-hit rate of the full collection: about 13%.
Pf growth 96h = Primary qHTS for delayed death inhibitors of the malarial parasite plastid, 96 hour incubation | P. falciparum luciferase reporter growth, 96 h | Potency, µM (series often up to 28.7 µM), inactives show at the highest dose activity change, negative = inhibition, most hits filed as inhibitors | 320,000 tested, 6.9% active; note: potency is the fitted concentration of half-maximal effect
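Cell-based qHTS: luciferase-tagged P. falciparum in erythrocytes (2% hematocrit, 0.05% parasitemia final) incubated with compounds for 96 hours, 37 C, 5% CO2; luciferase detection reagent then added and luminescence measured.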
HCV inh = qHTS Assay for Inhibitors of Hepatitis C Virus (HCV); Huh7.5.1 HCVcc-Cre infection, luciferase reporter, 44 h; Potency, µM (series often up to 41.8 µM), for inactives: at the top dose activity change, negative = inhibition, usual class: inhibitors; 340,000 tested, 3.4% active; note: potency is the fitted concentration of half-maximal effect
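HCVcc-Cre virus at an moi near 0.5 was added right after compound to cells cultured 4 h from seeding (1,000 cells/well). Luciferase activity was determined 44 h later, 15 min after substrate addition at RT.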
HCMV antiviral = qHTS Assay for inhibitors of the human cytomegalovirus (HCMV) | activity change, negative = inhibition, % at 57.5 µM | HFF cells, HCMV-luciferase reporter, 72 h; active compounds read low | 410,000 tested, 4.5% active | AID 1259415, 2018; in the data active = activity change below about -60%; inconclusive = no clear call, values can overlap the other calls; inactive = above about -39%
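Two-dose cell screen: HFF monolayers treated with compounds and infected with luciferase-expressing HCMV at 1 PFU/cell, 72 h at 37C, then lysed for luciferase measurement.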
Pf growth 48h = Primary qHTS for delayed death inhibitors of the malarial parasite plastid, 48 hour incubation; Potency, µM (top dose mostly 28.7 µM), for inactives: at the highest dose activity change, negative = inhibition, actives largely listed as inhibitors; P. falciparum luciferase growth in erythrocytes, 48 h; 310,000 tested, 5.9% active; note: potency is the fitted concentration of half-maximal effect
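Parasite viability was followed by luminescence of a genomically integrated firefly luciferase. Cultures held 0.1% parasitemia at 2% hematocrit (final), incubated under 5% CO2 at 37 C.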
An asterisk follows results filed as active; ? = inconclusive; . = no result given; [ ] = dose if it differs, or a comment. Unless noted, calls come from the whole dose curve; as a rule, active = well fitted inhibition curve with a large enough effect; inconclusive = small, poorly fitted or top-dose-only effect, or another doubt; inactive = no such curve, though single readings can be large or run the other way. % is set by controls: 0 for no effect and ±100 for the full control effect.

SMILES	Pf growth 96h	HCV inh	HCMV antiviral	Pf growth 48h
CC(C)(CO)CNc1ccn2nccc2n1	.	.	-69.6*	.
CN(c1ccccc1)S(=O)(=O)c1cccc(C(=O)NC2CCCC2)c1	.	-13.8%	27.1	.
Cc1ccc2c(c1)c1c(c(=O)n(Cc3ccccc3)c(=O)n1CC(=O)Nc1ccccc1C)n2C	.	.	25.7	.
Cc1ccc(C)c(N2CCN(C(=O)Cn3cnc4sc(C)c(S(=O)(=O)N5CCN(c6ncccn6)CC5)c4c3=O)CC2)c1	.	.	-9.7	.
Cc1ccc(Cc2cnc(NC(=O)c3ccco3)s2)cc1	.	?	0.5	200.7%
COc1ccc(-n2c(C)cc(C)c(C(C)=O)c2=S)cc1	11.7µM*	31.7%	-5.8	14.7µM*
COc1cccc(CNC(=O)C(=O)NCC(c2ccco2)S(=O)(=O)c2ccccc2)c1 (centres undefined)	.	.	17.7	.
CC(=C/c1ccc(C(C)C)cc1)/C=N/NC(=O)c1ccncc1	?	?	-20.7	13.1µM*
COc1ccc(NC(=O)CSc2nc3nc(C)c(Cc4ccc(C)cc4)c(C)n3n2)cc1OC	.	.	13.4	.
O=c1c2ccccc2nc(-c2ccc(Cl)c(Cl)c2)n1O	14.5%	-4.4%	-62.9*	.
CCC(Sc1ccc2nnc(CCNS(=O)(=O)c3ccc(OC)cc3)n2n1)C(=O)OC (centres undefined)	7.38µM*	12.7%	3.0	5.6%
Cc1ccc2c(Cl)c(C(=O)NCC(c3ccco3)N3CCCC3)sc2c1 (centres undefined)	?	?	0.0	?
CCN(CC)CCCNC(=O)c1cc(Nc2ccc(OC)cc2OC)nc2ccccc12	?	-27.0%	51.1	11.5%[0.00184 µM]
Cc1ccc(-n2c(CCC(=O)O)ccc2-c2cccs2)cc1Cl	.	.	21.2	.
CN1/C(=C/C(=O)C2CCC2)Sc2ccccc21	3.0%	?	123.0	152.8%
CNc1nnc(Sc2ncccc2[N+](=O)[O-])s1	?	-6.0%	-17.3	9.28µM*
O=C(NCc1ccco1)c1ccc2c(=O)n(Cc3ccco3)c(SCC(=O)N3CCCC3)nc2c1	52.0%	12.6µM*	-23.8	?
Cc1ccc(CNC(=O)CCCCn2c(=O)[nH]c3ccsc3c2=O)cc1	10.4µM*	2.5%	-32.8	-4.1%
CN1CCN(NC(=O)c2cc(-c3ccc(Br)s3)nc3ccccc23)CC1	22.1%	10µM*	-5.1	?
O=C(CSc1cn(CCNC(=O)c2ccc3ccccc3c2)c2ccccc12)NCc1ccco1	?	?	-68.2*	?
COc1cc(-c2nc3ccc4ccccc4c3c3c2CCC3)cc(OC)c1OC	47.4%	5.62µM*	41.4	15.1%
CCOC(=O)c1sc2nccc(N(C)C)c2c1N=CN(C)C	.	?	-22.4	17.2%
CCOc1ccc(NC(=O)CSc2oc(-c3ccco3)nc2S(=O)(=O)c2ccc(Cl)cc2)cc1	.	.	9.4	.
COc1ccc(OC)c(CCNC(=O)c2cc3c(=O)n(C)c4ccccc4c3n2C)c1	.	.	-105.1*	.
COc1ccc(-c2oc3c(c2C#CC(C)(C)O)C(OC)CCC3)cc1 (centres undefined)	.	.	7.1	.
SMILES	Pf growth 96h	HCV inh	HCMV antiviral	Pf growth 48h
O=C(CNC(=O)c1ccco1)N=Nc1c(O)[nH]c2ccc([N+](=O)[O-])cc12	14.8%	-3.9%	30.5	21.7%
CCCn1c(NC(=O)c2ccccc2)nc2ccccc21	54.2%	?	-15.0	?
Cc1ccc(-n2c(C)nn(Cc3ccc([N+](=O)[O-])cc3)c2=O)cc1	-9.2%[5.75 µM]	-12.2%	-82.4*	0.8%
Cc1ccc2nc(N3C(=O)C(O)=C(C(=O)c4ccco4)C3c3ccc(O)cc3)sc2c1 (centres undefined)	?	.	51.8	-7.7%
CC(=O)Nc1cccc(-c2ccnc3c2CC(C)(C(=O)Nc2ccc4c(c2)OCO4)O3)c1 (centres undefined)	.	.	-79.0*	.
COC(=O)c1cccc(Nc2nc(-c3ccncc3)nc3ccccc23)c1	?	?	25.9	1.85µM*
CC(C)CN(C(=O)COC(=O)c1ccc(Br)cc1)c1c(N)n(Cc2ccccc2)c(=O)[nH]c1=O	?	?	-9.9	?
CC(=O)c1ccc(OCCCC(=O)Nc2ccc(Cl)c(S(=O)(=O)N3CCOCC3)c2)cc1	.	2.51µM*	-79.3*	.
CCOC(=O)c1[nH]cnc1N=Nc1c(O)ccc2ccccc12	2.33µM*	7.94µM*	-97.3*	2.94µM*
CC(C)Cn1cnc2c1c(=O)n(CC(=O)Nc1ccc3c(c1)OCO3)c(=O)n2Cc1ccccc1	10.4µM*	-29.3%	27.0	9.28µM*
O=C(N/N=C/c1ccccn1)c1ccc(NC(=O)c2ccccc2Cl)cc1	-13.4%	?	-0.3	-24.5%
Nc1[nH]c(C(=O)c2ccc(Br)cc2)c(-c2ccc3ccccc3c2)c1C(=O)NCCc1c[nH]c2ccccc12	.	.	2.4	.
COC(=O)[C@]12C[C@H](CC(=O)NCc3cccs3)C(=O)N(Cc3ccccc3)C1=C[C@H](C(C)C)O[C@@H]2C1CC1	.	.	-70.8*	.
CCCn1cc(S(=O)(=O)c2cc(C)ccc2C)c(=O)c2cc(F)c(N3CCOCC3)cc21	.	.	29.0	.
CCCN(CC(=O)Nc1ccccc1C)C(=O)c1cc(C)oc1C	-7.9%	1.4%	-7.0	-20.4%
Cc1cc(C(=O)CSc2ccc(F)cc2)cc(C)c1OC(=S)N(C)C	-82.8%	?	-92.2*	.
Cc1ccc(NCCN(C)C)c2c(=O)c3cc(O)ccc3sc12	.	10µM*	-98.7*	.
CCOC(=O)c1cnc2nc(NCc3cccc(Br)c3)[nH]n2c1=O	.	.	8.1	.
Cc1cc(C(=O)NCC(=O)OC(C(=O)Nc2cc(C(F)(F)F)ccc2Cl)c2ccccc2)ccc1[N+](=O)[O-] (centres undefined)	?	-28.2%	-11.9	.
CCCSC1=C(C#N)C(c2ccccc2OCC)CC(=O)N1 (centres undefined)	5.22µM*	?	-9.6	?
CCN(CC)S(=O)(=O)c1ccc(N2CCOCC2)c(NC(=O)C2=COCCO2)c1	2.08µM*	?	37.9	3.29µM*
CN(C)/C=C/C(=O)c1ccc(OCCN(C)c2ccccn2)cc1	-17.8%	-28.7%	37.5	12.4%[0.00184 µM]
C#CCOCCOCCOCCNc1nc(N2CCN(C(=O)CCCCCCCCCCNC(=O)[C@H](CO)n3cc(CCCCCN)nn3)CC2)nc(N2CCN(C(=O)CCCCCCCCCCNC(=O)[C@H](CCCN=C(N)N)n3cc(C[C@@H](C)CC)nn3)CC2)n1	2.62µM*	-13.7%	.	3.29µM*
CCN1CCN(C(=O)c2ccc3c(c2)N(Cc2ccccc2F)C(=O)c2ccccc2S3=O)CC1 (centres undefined)	.	.	14.2	.
C=C(C)COc1ccc(-c2n[nH]c(C)c2-c2ccc(Br)cc2)c(O)c1	?	?	-76.6*	?
O=C(CN(Cc1ccccc1Cl)C(=O)Cn1nnc(-c2cccs2)n1)NCC1CCCO1 (centres undefined)	1.17µM*	3.8%	27.9	6.8%
COc1ccc(-n2c(C)cc(C3=NNC(=NC4CC4)SC3)c2C)cc1	-23.2%	?	-71.3*	?
CCN(CC)C(=O)c1sc2c(c1C)c(=O)n(-c1ccc(OC)cc1OC)c(=O)n2CC(=O)c1ccc(Cl)cc1	.	.	21.3	.

Assay outcomes (PubChem BioAssay)
